This passage reports growth results from PubChem BioAssay (NCI).

This is part of a sample that, as a whole, favours compounds with a hit. Of some 83,000 tested, about 20% had one in any assay.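 48-hour exposure, single concentration, 96-well plates; percent growth endpoint where 0 means no net growth. Active: below 10.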 Unmarked numbers belong to inactive results. Calls of active or inactive are those of the source.

Test in all cases: NCI-60 one-dose screen, 48 h (100 = growth as untreated, 0 = no growth, -100 = all killed)
Conditions in all cases: 10 µM unless noted

Assay [1] relates to RPMI-8226 leukemia.
The test system of assay [2] is OVCAR-8 ovarian.
In assay [3] the test system is OVCAR-5 ovarian.
For assay [4], the system named is SK-OV-3 ovarian.
Assay [5] deals with IGROV1 ovarian.
Assay [6] relates to OVCAR-3 ovarian.
Assay [7] has as its system HS 578T breast.
Assay [8] concerns NCI/ADR-RES ovarian.
Assay [9] has as its system T-47D breast.
The test system of assay [10] is OVCAR-4 ovarian.

For `O=C(Nc1ccc(F)c(Cl)c1)Nc1ccc(Cl)c(Cl)c1`, the growth in assay [1] was 65.8%; in assay [2], 92.4%; in [3], 114%; in assay [4], 84.3%; in [5], 73.6%; in [6], 61.1%. For the same molecule, the growth in assay [7] is 72.4%; in assay [8], 59.1%; in assay [9], 85.5%.
As for `CC(=O)c1ccc2oc(=O)n(Cc3ccc(C#N)cc3)c(=O)c2c1`, the growth is 106% in assay [1]; 103% in assay [2]; 103% in [3]; 119% in assay [4]; 108% in assay [5]; 117% in [6]. Besides, the growth is 103% in [7], 110% in [8] and 104% in assay [9].
With `O=C(Nc1ccc(F)cc1F)c1cc(Cl)ccc1O`, the growth is 1.46% (active) in assay [1]; 10.6% in [2]; 15.3% in [3]; -11.2% (active) in assay [4]; 19.3% in assay [5]; 7.98% (active) in [6]. Also, the growth in assay [7] was 9.26% (active); in assay [8], 7.62% (active).
Take `COc1cc(/C=C/C(=O)c2ccc(Nc3nc(NCCO)nc(N4CCOCC4)n3)cc2)cc(OC)c1OC`: the growth was -21% (active) in assay [1]; 11.6% in assay [2]; 34% in assay [3]; 23.9% in [10]; 20.6% in assay [5]; 2.88% (active) in assay [6]. The growth in assay [7] was 9.53% (active); in assay [8], 53.7%; in assay [9] it was 32.1%.
For `O=C(Nc1ccsc1C(=O)NC1CCCCC1)c1ccc(F)cc1`, the growth in [1] is 70%; in assay [2], 102%; in assay [3], 98.3%; in [4] it was 101%; in assay [5] it was 90.7%; in assay [6], 111%. Further, the growth in [7] was 105%; in assay [8] it was 96.5%; in assay [9] it was 102%.
In the case of `CCn1c(SCC(=O)Nc2cc(C(F)(F)F)ccc2Cl)nc2ccccc2c1=O`, the growth in assay [1] is 14.2%; in [2], 60.9%; in assay [3], 78.3%; in [4] it was 76.5%; in assay [5] it was 34.2%; in [6], 52.4%. Moreover, the growth is 43.8% in [7], 47.3% in [8] and 50.6% in assay [9].
As for `CCOc1ccc(Nc2ccnc3cc(Cl)ccc23)cc1`, the growth is -14.1% (active) in assay [1]; -1.07% (active) in assay [2]; 36% in [3]; 2.15% (active) in assay [4]; 14.9% in assay [5]; 11.7% in assay [6]. In addition, the growth is 29.3% in [7], 3.34% (active) in [8] and 1.44% (active) in [9].
Take `O=C(Nc1ccccc1O)c1ccc(-c2ccc(Cl)cc2Cl)o1`: the growth in assay [1] is 74.1%; in assay [2] it was 94.3%; in [3], 99.2%; in assay [4], 94.5%; in [5] it was 88.3%; in assay [6], 85.6%. Also, the values for the growth in assay [7], in assay [8] and in assay [9] were 93.8%, 90.3% and 77.2%, respectively.
As for `Cc1ccc(CN2CCC(C(=O)Nc3ccc(-c4cc5ccccc5[nH]4)cc3)CC2)o1`, the growth was 20.5% in [1]; 53.3% in assay [2]; 98.1% in [3]; 107% in assay [4]; 61% in [5]; 49.4% in [6]. The growth in [7] was 67%; in assay [8], 44.3%; in assay [9], 92.1%.
As for `COC(=O)c1c2c(c(C)[n+]([O-])c1C)C(=O)C=C(NCc1ccccc1)C2=O`, the growth in assay [1] was -0.203% (active); in [2] it was 4.33% (active); in [3], -63.3% (active); in [10], -95% (active); in [5] it was -56.6% (active); in assay [6], -35.4% (active). The growth is -30.6% (active) in assay [7], -14% (active) in assay [8] and -34.4% (active) in assay [9].
Consider `CCC1=C[C@@H]2CN(C1)Cc1c([nH]c3ccccc13)[C@@](C(=O)OC)(c1cc3c(cc1OC)N(C)[C@H]1[C@@](O)(C(=O)OC)[C@H](OC(C)=O)[C@]4(CC)[C@@H]5C[C@@H]5CN5CC[C@]31[C@@H]54)C2`, for which the growth in assay [1] was -20.3% (active); in [2], 14.5%; in [3] it was 44.6%; in assay [4], -24% (active); in assay [5], 1.74% (active); in [6], -25.8% (active). Also, the figures for the growth in assay [7], in assay [8] and in [9] were -5.73% (active), 1.35% (active) and 72%, respectively.
`CN(C)c1ccc(N=Cc2ccc(N3CCOCC3)cc2)cc1`: the growth in assay [1] was 47.5%; in assay [2] it was 62.7%; in assay [3], 111%; in [4] it was 94.7%; in [5] it was 117%; in assay [6] it was -4.05% (active). Besides, the figures for the growth in assay [7], in assay [8] and in assay [9] were 107%, 83.1% and 94.4%, respectively.
With `CCCC(c1nnnn1C1CCCCC1)N1CCN(C(=O)c2ccco2)CC1` (stereo not given), the growth was 28.9% in assay [1]; 86.4% in assay [2]; 89.4% in assay [3]; 79.5% in [4]; 69.2% in assay [5]; 25.2% in assay [6]. Further, the growth in assay [7] was 60.7%; in assay [8], 46.1%; in assay [9], 92.9%.
For `CS(=O)(=O)Nc1ccc(C(=O)NC(C(=O)NO)c2ccc(-c3cccc(F)c3)cc2)cc1` (stereo not given), the growth in assay [1] was 82.8%; in assay [2], 97.3%; in assay [3], 31.6%; in [10], 70.9%; in assay [5] it was 39.6%; in assay [6], 64.7%. Moreover, the growth in assay [7] is 73%; in [8], 66.6%; in [9], 82.4%.
